Several values for one entry are separate records, joined by “and”; a condition that tells them apart may be missing. Equal values may be shown once. Hit rate of the full screen: of about 5,500 compounds, about 2,000 (36%) were called active. About 18% were inconclusive and are not listed. Cut-off read from the data, not from the text of the source: active = normalized growth mostly below about 0.91 (no sharp cut-off); inconclusive = no clear call, values can overlap the other calls; inactive = mostly above about 0.92. Some of the results follow.
Assay: chemical genetic growth profiling, strain panel (AID 1159580);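 note: tested at 20 µM; growth read once vehicle control cultures reached saturation at 30 °C; 1 = growth at the plate median or of vehicle wells; lower values mean less growth of the strain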
Conditions: S. cerevisiae deletion strains, growth OD

Measured: normalized growth

CC(=O)OC(C)(C)[C@@H]1Cc2cc3ccc(=O)oc3cc2O1
inactive: locus YAL021C, strain ccr4, active compounds read low 1.01 | locus YAL026C, strain drs2, active compounds read low 0.984 | locus YAL030W, strain snc1, active compounds read low 0.963 | locus YBL061C, strain skt5, active compounds read low 0.969 | locus YBR009C, strain hhf1, active compounds read low 0.909 | locus YBR021W, strain FUR4, active compounds read low 0.99 | locus YBR023C, strain chs3, active compounds read low 0.972 | locus YBR171W, strain sec66, active compounds read low 0.968 | locus YBR229C, strain ROT2, active compounds read low 1 | locus YBR231C, strain swc5, active compounds read low 0.968 | locus YBR279W, strain paf1, active compounds read low 0.975 | locus YCL011C, strain gbp2, active compounds read low 0.954 | locus YCL016C, strain dcc1, active compounds read low 0.977 | locus YCL029C, strain bik1, active compounds read low 1.01 | locus YCL061C, strain MRC1, active compounds read low 0.978 | locus YCL069W, strain vba3, active compounds read low 0.963 | locus YCR088W, strain abp1, active compounds read low 0.982 | locus YDL005C, strain med2, active compounds read low 0.977 | locus YDL035C, strain GPR1, active compounds read low 1.01 | locus YDL040C, strain nat1, active compounds read low 0.968 | locus YDL074C, strain BRE1, active compounds read low 1.03 | locus YDL101C, strain DUN1, active compounds read low 0.999 | locus YDL185W, strain tfp1, active compounds read low 1 | locus YDL192W, strain arf1, active compounds read low 0.989 | locus YDR001C, strain nth1, active compounds read low 0.965 | locus YDR069C, strain doa4, active compounds read low 0.962 | locus YDR101C, strain arx1, active compounds read low 1.01 | locus YDR137W, strain rgp1, active compounds read low 0.992 | locus YDR150W, strain NUM1, active compounds read low 1.01 | locus YDR159W, strain sac3, active compounds read low 0.936 | locus YDR162C, strain NBP2, active compounds read low 1 | locus YDR195W, strain ref2 0.959 | locus YDR297W, strain sur2, active compounds read low 0.972 | locus YDR318W, strain mcm21, active compounds read low 0.991 | locus YDR334W, strain swr1, active compounds read low 0.972 | locus YDR335W, strain msn5, active compounds read low 0.992 | locus YDR388W, active compounds read low 1 | locus YDR392W, strain spt3, active compounds read low 0.789 | locus YDR502C, strain sam2, active compounds read low 1.01 | locus YEL003W, strain gim4, active compounds read low 0.968 | locus YEL037C, strain rad23, active compounds read low 0.965 | locus YEL061C, strain CIN8 (second series), active compounds read low 0.97 | locus YEL061C, strain CIN8, active compounds read low 1 | locus YER015W, strain faa2, active compounds read low 0.989 | locus YER016W, strain bim1, active compounds read low 0.982 | locus YER110C, active compounds read low 0.995 | locus YER111C, strain swi4, active compounds read low 0.974 | locus YER155C, strain BEM2 (second series), active compounds read low 0.94 | locus YER155C, strain BEM2, active compounds read low 0.999 | locus YER167W, strain BCK2, active compounds read low 0.998 | locus YFR010W, strain ubp6, active compounds read low 0.969 | locus YGL078C, strain dbp3, active compounds read low 1.02 | locus YGL086W, strain mad1, active compounds read low 1.01 | locus YGL167C, strain pmr1, active compounds read low 0.949 | locus YGL173C, strain kem1, active compounds read low 0.961 | locus YGL227W, strain vid30, active compounds read low 0.966 | locus YGL240W, strain doc1, active compounds read low 0.96 | locus YGL248W, strain PDE1, active compounds read low 0.997 | locus YGL253W, strain hxk2, active compounds read low 0.985 | locus YGR135W, strain pre9, active compounds read low 0.989 | locus YGR229C, strain SMI1, active compounds read low 1.04 | locus YGR252W, strain gcn5, active compounds read low 0.916 | locus YHR013C, strain ard1, active compounds read low 0.92 | locus YHR027C, strain rpn1, active compounds read low 0.984 | locus YHR030C, strain SLT2, active compounds read low 0.998 and 0.969 | locus YHR079C, strain IRE1 (second series), active compounds read low 1 | locus YHR079C, strain IRE1, active compounds read low 0.978 | locus YHR094C, strain hxt1, active compounds read low 1.01 | locus YHR129C, strain ARP1, active compounds read low 0.996 | locus YHR142W, strain chs7, active compounds read low 0.993 | locus YHR200W, strain rpn10, active compounds read low 0.989 | locus YIL066C, strain RNR3, active compounds read low 1.01 | locus YIL073C, strain SPO22, active compounds read low 1.04 | locus YIL125W, strain kgd1, active compounds read low 1.02 | locus YIR030C, strain dcg1, active compounds read low 0.997 | locus YJL092W, strain hpr5, active compounds read low 0.986 | locus YJL095W, strain BCK1 (second series), active compounds read low 0.983 | locus YJL095W, strain BCK1, active compounds read low 1.01 and 1.05 | locus YJL115W, strain asf1, active compounds read low 0.983 | locus YJL129C, strain trk1, active compounds read low 0.981 | locus YJL134W, strain LCB3, active compounds read low 1.01 | locus YJL154C, strain vps35, active compounds read low 0.966 | locus YJL164C, strain tpk1, active compounds read low 0.996 | locus YJL166W, strain qcr8, active compounds read low 0.979 | locus YJL168C, strain set2, active compounds read low 1 | locus YJL187C, strain SWE1 (second series), active compounds read low 1 | locus YJL187C, strain SWE1, active compounds read low 0.971 | locus YJR043C, strain POL32, active compounds read low 0.991

Reference: PubChem BioAssay AID1159580 (chemical genetic matrix, 2015)
